Screens (PubChem)
APOBEC3G inh – APOBEC3G DNA deaminase inhibitors, primary screen, biochemical, fluorescence, single-stranded DNA substrate, uHTS. hit rate 0.28% among 330,000. inhibition, % at 20 µM. recombinant A3G, ssDNA deamination FAM/TAMRA fluorescence. DNA dC->dU-editing enzyme APOBEC-3G (Homo sapiens), Q9HC16;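 active means inhibition of at least 40% at 20 µM, with no more than 30% in the related APOBEC3A deaminase screen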;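 further: plate controls were DMSO wells with A3G for no effect and wells lacking A3G enzyme for full effect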
GC-B act – human GC-B receptor activators, primary screen, HEK293 GC-B cells, cGMP TR-FRET, EC30 CNP | 0% at EC30 CNP, 100% saturating CNP | activation, % at 10 µM | hit rate 0.11% among 370,000 | AID 1920062, 2024;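 active means activation at 10 µM reaching about 35% in either raw or pattern-adjusted values, limit read from the data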
FAS-TE inh – FAS thioesterase domain inhibitors, primary screen, biochemical, fluorescence intensity, uHTS; AID 602261, 2012; Fatty acid synthase (Homo sapiens), P49327; recombinant FAS-TE, OMFH fluorogenic substrate, fluorescence endpoint; hit rate 0.67% among 360,000; inhibition, % at 15 µM;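 active means compounds whose normalised, plate-corrected inhibition of enzyme fluorescence in the single-dose primary screen is 50% or more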;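 further: 0% = DMSO with enzyme and 100% = substrate without enzyme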
A3A deaminase – APOBEC3A ssDNA deaminase inhibitors, primary screen, selectivity assay for APOBEC3G inhibitor project, biochemical, FAM/TAMRA oligo cleavage fluorescence. recombinant A3A, FAM/TAMRA ssDNA deamination fluorescence. inhibition, % at 20 µM. hit rate 0.41% among 330,000. AID 493011, 2011;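 active means at least 40% inhibition at 20 µM here, with at most 30% in a related deaminase screen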;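 further: plate controls were A3A with DMSO for no effect and wells lacking A3A enzyme for full effect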
NPR1 activator – GC-A stimulated cGMP production enhancers – HEK293 GC-A cells, cGMP TR-FRET, EC30 ANP, primary screen; activation, % at 10 µM; 0% at EC30 ANP, 100% saturating ANP; hit rate 0.14% among 370,000; AID 1671463, 2021; in the data active means activation above about 40%
A3A conf – APOBEC3A deaminase inhibitors, retest, confirmation, selectivity assay for APOBEC3G inhibitor project, biochemical, single concentration, fluorescence readout; inhibition, % at 20 µM; AID 493151, 2011; shares compounds with A3A deaminase; hit rate 63% among 1,400; recombinant A3A, ssDNA deaminase UDG fluorescence assay;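 active means inhibition reaching a set limit, 80% of the first screen's cutoff, at 20 µM in any replicate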;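 further: plate controls were DMSO wells with A3A for no effect and wells lacking A3A enzyme for full effect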
UDG ctr A3A – E. coli UDG inhibitors, confirmation, counter-screen for APOBEC3A inhibitor project, biochemical, single concentration, fluorescence, FAM/TAMRA oligo; shares compounds with A3A deaminase; UDG counterscreen, FAM/TAMRA uracil oligo fluorescence; inhibition, % at 20 µM; 1,000 tested, under 10 active; AID 504714, 2011; call rule not given here
Active calls of the source: *. Hits are enriched below; roughly 1.4% of the tested compounds scored in any of these assays.

`Cc1ccc(NC(=S)NNC(=O)CSc2nc3sc4c(c3c(=O)n2-c2ccccc2)CCCC4)cc1` gave GC-B act -3 and NPR1 activator -4.
`COc1cc(C(=O)N2CCN(S(=O)(=O)c3ccc(Cl)cc3)CC2)ccc1OCC(=O)N1CCOCC1` gave GC-B act -4, FAS-TE inh -6 and NPR1 activator 1.
Cc1ccc(C(=O)O)cc1NC(=S)NC(=O)c1ccc(-c2ccc(Cl)cc2)o1 was read as APOBEC3G inh -4, GC-B act -3, FAS-TE inh 29, A3A deaminase -2 and NPR1 activator 1.
Screening COc1ccccc1NC(=S)N/N=C1\CC(C)(C)Oc2ccc(O)cc21 returned APOBEC3G inh -8, GC-B act 1, FAS-TE inh 20, A3A deaminase -4 and NPR1 activator 42*.
`CCC(C)Nc1nc(C)nc2c1nnn2Cc1ccccc1` (stereo not drawn) gave GC-B act 5 and NPR1 activator 6.
Screening COC(=O)[C@]12C[C@H](CC(=O)NCc3ccc(C)o3)C(=O)N(CCc3ccc(OC)c(OC)c3)C1=C[C@H](C1CCCC1)O[C@@H]2C returned GC-B act -5 and NPR1 activator -3.
Screening CCN1CCN(c2ccc(S(=O)(=O)N3CCCCC3)cc2NC(=O)c2ccc(OC(F)F)cc2)CC1 returned APOBEC3G inh 5, GC-B act -2, FAS-TE inh 4, A3A deaminase 47*, NPR1 activator -4, A3A conf 54* and UDG ctr A3A 2.
For Cc1cccc(NC(=O)CSCC(=O)Nc2cc(Cl)ccc2N2CCN(C)CC2)c1 the results were APOBEC3G inh 7, GC-B act -16, FAS-TE inh -1, A3A deaminase 51*, NPR1 activator -20 and A3A conf 26.
Cc1ccc(Cn2c(=N)c(S(=O)(=O)c3ccc(Br)cc3)cc3c(=O)n4ccccc4nc32)cc1 was read as APOBEC3G inh 3, FAS-TE inh 8 and A3A deaminase 0.
`COc1ccc(CNS(=O)(=O)CC2NCc3cc(OC)ccc32)cc1` (stereo not drawn) gave GC-B act -6 and NPR1 activator -3.
Screening C#CCNC(=O)C[C@H]1C[C@@]2(C(=O)OC)C(=C[C@H](C(C)(C)C)O[C@@H]2C)N(CCC2=CCCCC2)C1=O returned GC-B act -3 and NPR1 activator 2.
Screening CCN(CC)c1ccc(NC(=O)CSc2nnc(SCc3ccc(Cl)cc3)s2)cc1 returned GC-B act -1 and NPR1 activator -4.
For Cc1nn(-c2ccccc2)c2nc(-c3ccco3)cc(C(=O)O)c12 the results were APOBEC3G inh 21, GC-B act 4, FAS-TE inh -2, A3A deaminase 67*, NPR1 activator 2, A3A conf 48* and UDG ctr A3A -1.
`CSC1=NC2C(N1)N(C)C(=O)N2C` (stereo not drawn) gave APOBEC3G inh 20, GC-B act 1, FAS-TE inh -2, A3A deaminase 58*, NPR1 activator 3 and A3A conf 21.
For O=[N+]([O-])c1ccc(Oc2cccc(C(F)(F)F)c2)nc1 the results were APOBEC3G inh 4, GC-B act 4, FAS-TE inh -6, A3A deaminase 3 and NPR1 activator 1.
For CCOC(=O)N1CCN(C(=O)C[C@H]2C[C@@]3(C(=O)OC)C(=C[C@H](C(C)C)O[C@@H]3C3CC3)N(Cc3ccc(Cl)cc3Cl)C2=O)CC1 the results were GC-B act -9 and NPR1 activator -8.
